Measured values published in PubChem BioAssay (NCI).
Compounds without any hit were thinned out: in the full panel of roughly 83,000, 20% have a hit.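 Method: cells in 96-well plates; compound added at one concentration; 48 h incubation; percent growth measured; values under 10 scored active.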 Calls of active or inactive are those of the source.

Each molecule was assayed on HL-60(TB) leukemia (assay: NCI-60 one-dose screen, 48 h (100 = growth as untreated, 0 = no growth, -100 = all killed)). Conditions: 10 µM unless noted.

SMILES | growth
Cc1ccc(NC(=O)c2ccc(CN3CCOCC3)c(C(F)(F)F)c2)cc1Oc1ccc(-c2[nH]nc3ncnc(N)c23)cc1 | 80.9% (inactive)
O=C(CSc1nnc(-c2ccc(Cl)cc2)n1-c1ccccc1)Nc1cccc(Cl)c1 | 89.8% (inactive)
CC(C)=CCC[C@](C)(O)[C@H]1CC[C@]2(C)[C@@H]1CC[C@@H]1[C@@]3(C)CC[C@H](N)C(C)(C)[C@@H]3CC[C@]12C | -24.1% (active)
CN(C)CCCNc1c2ccc(Cl)cc2nc2c1oc1ccccc12 | -1.28% (active)
COc1cc([C@H]2OC[C@H]3[C@@H]2CO[C@@H]3c2ccc(O)c(OC)c2)ccc1O | 93.5% (inactive)
COC(=O)N1CCN(CCNCc2ccc(NC(=O)c3ccc(C)c(C#Cc4cnc5cccnn45)c3)cc2C(F)(F)F)CC1 | -12.3% (active)
CCOC(=O)c1cnc2c(-c3ccc(Cl)c(Cl)c3)cnn2c1 | 59.5% (inactive)
Cc1[nH]c(C(=O)Nc2ccc(C(N)=O)cc2N2CCOC(C)C2)c(Cl)c1Cl (stereo not drawn) | 98.1% (inactive)
O=C(/C=C/c1cccc(F)c1)c1cccc(OCCCOc2cccc(C(=O)/C=C/c3cccc(F)c3)c2)c1 | 68.3% (inactive)
CCOC(=O)c1c(NCC(=O)Nc2cccc([N+](=O)[O-])c2)sc(C(C)=O)c1C | -18.4% (active)
COc1ccc(C2c3[nH]c4ccc(Cl)cc4c3CCN2c2oc(CO)nc2C#N)cc1 (stereo not drawn) | 29.4% (inactive)
Cn1ncc2ncc(-c3ccc4ncc(C#N)c(N5CCc6cc(F)c(Cl)cc65)c4c3)cc21 | 26.7% (inactive)
CCCC(=O)NC(c1cccnc1)c1cc(C(C)(C)C)c2cccnc2c1O (stereo not drawn) | -13.7% (active)
Cc1[nH]c(C(=O)Nc2ccc(S(=O)(=O)N3CCCCC3)cc2OCCOCCOCCOCCOCCOCCOCCOCCOCCOc2cc(S(=O)(=O)N3CCCCC3)ccc2NC(=O)c2[nH]c(C)c3c2CCCCC3=O)c2c1C(=O)CCCC2 | 10.7% (inactive)
O=C(Nc1ccccc1)Nc1nc2ccc([N+](=O)[O-])cc2[nH]1 | 70.2% (inactive)
COc1ccc(N/N=C/c2c(-c3ccc(S(C)(=O)=O)cc3)nc3ccccn23)cc1 | 39.4% (inactive)
O=C1C(SCc2ccccc2)=C(Cl)CN1c1ccccc1 | 72.6% (inactive)
CCOc1c(C#N)c(Nc2ccc(S(N)(=O)=O)cc2)c(C#N)c2nnc(C)n12 | 114% (inactive)
COc1ccc(/C=C(\C#N)C(=O)N2c3ccccc3Sc3ccc(SC)cc32)cc1F | 93.5% (inactive)
C[C@@H]1C[C@H]2C(=O)O[C@@H](C)C(NC(=O)[C@H](Cc3cc(F)cc(F)c3)NC(=O)Nc3ccc(Cl)cc3F)C(=O)N3CCC[C@H]3C(=O)N3CCCC[C@H]3C(=O)N[C@@H](CO)C(=O)N2C1 (stereo partly drawn) | 13.5% (inactive)
COc1cc(-c2nc3sccn3c2-c2ccnc(S(C)(=O)=O)n2)ccc1F | 93.9% (inactive)
COC(=O)C[Se]C(=O)Cc1c(C)n(C(=O)c2ccc(Cl)cc2)c2ccc(OC)cc12 | -20.9% (active)
CCOC(=O)c1c(NC(=O)c2cccc(C(F)(F)F)c2)sc2cc(O)ccc12 | 46.9% (inactive)
O=C(CSc1nc2ccccc2c(=O)n1-c1ccc(Cl)c(Cl)c1)Nc1ccc(S(=O)(=O)Nc2ccc(Cl)nn2)cc1 | 106% (inactive)
Cc1nc(-c2ccccc2O)ccc1C(=O)N=Nc1c(O)[nH]c2ccc(Br)cc12 | 114% (inactive)
CC1=C(C)C(=O)C(Nc2cccc(C(=O)OC(C)(C)C)c2)=C(Cl)C1=O | 68% (inactive)
O=C(c1ccc(O)cc1)C1[C@H](c2ccc(Cl)cc2)[C@@H](c2ccccc2)NC12C(=O)Nc1ccc(Cl)cc12 (stereo partly drawn) | 38.5% (inactive)
Cc1ccc(S(=O)(=O)c2nc(-c3ccc(F)cc3)oc2S(C)(=O)=O)cc1 | 62.4% (inactive)
